Experimental data from PubChem BioAssay AID1950 (The Scripps Research Institute Molecular Screening Center, 2009).
Screen size: about 300,000 compounds; about 1,000 (0.33%) were called active. Only a selection was taken, and actives are over-represented in it overall. Unmarked numbers belong to inactive results. Cut-off read from the data, not from the text of the source: active = inhibition above about 28%; inactive = the rest.

System: EBNA-1 (Epstein-Barr virus nuclear antigen 1), Human herpesvirus 4
Assay: EBNA-1 DNA-binding inhibitors, primary screen, biochemical, fluorescence polarization (AID 1950)
Conditions: at 14.8 µM, active compounds read high

Going from `CCc1nonc1NC(=O)c1oc2ccc(Cl)cc2c1C` to `Cc1nonc1NC(=O)c1oc2ccccc2c1C`, the inhibition falls from 7.96% to 1.17%.

Going from `O=C(CCS(=O)(=O)c1ccccc1)NC1CCCC1` to `Cc1ccccc1CCN(CC(=O)NC1CCCCC1)C(=O)c1csnn1`, the inhibition rises from -3.67% to 3.08%.

Going from `COc1cc(NC(=O)CN(C)S(=O)(=O)c2ccc3nc(C)sc3c2)cc(OC)c1` to `Cc1nc2ccc(S(=O)(=O)N(C)CC(=O)NC(C)c3ccccc3)cc2s1` (centres undefined), the inhibition falls from 1.78% to -7.08%.

Compared with `COc1cccc(N(CC(=O)Nc2cccc(F)c2)S(C)(=O)=O)c1`, `CCN(CC)S(=O)(=O)c1ccc(NC(=O)CN(c2cccc(F)c2)S(C)(=O)=O)cc1` is lower in inhibition: -2.72% for the first, -22.3% for the second.

Going from `COc1cccc(CNn2cn[nH]c2=S)c1OCc1ccccc1` to `COc1ccc(C)cc1NC(=O)NCCCCc1ccccc1`, the inhibition falls from 7.14% to 2.71%.

Going from `O=C(CN1CCSCC1)N/N=C/c1ccc(F)cc1` to `O=C(N/C(=C/c1ccc(Cl)cc1)C(=O)N1CCCCC1)c1ccco1`, the inhibition falls from 10.8% to 7.31%.

First: CCOc1ccc(CCNC(=O)COC(=O)c2ccc(F)c(S(=O)(=O)N3CCOCC3)c2)cc1OCC
Second: COc1ccc(CCNC(=O)C2CCCN2C(=O)Nc2ccccc2)cc1OC (centres undefined)
The inhibition of the first is lower: -5.23% for the first, 2.79% for the second.

Going from `O=C(Nc1ccccc1F)c1ccc(Cn2cc(Br)cn2)cc1` to `O=C(Nc1ccccc1)OCc1cn(-c2ccc(Cl)cc2)nn1`, the inhibition rises from -6.22% to 6.14%.

Compared with `NC(=O)Cn1nc([N+](=O)[O-])nc1Oc1ccc(Br)cc1`, `COc1ccc(C(C[N+](=O)[O-])n2nc(C)cc2C)cc1` (centres undefined) is higher in inhibition: 4.94% for the first, 11% for the second.

Compared with `CCCCCCCCCCCCC(NC(C)=O)(C(=O)OCC)C(=O)OCC`, `CCOc1ccc(C(C(=O)NCCOC)N(CCOC)C(=O)CCC(=O)Nc2ccccn2)cc1` (centres undefined) is higher in inhibition: -7.56% for the first, -5.61% for the second.

Going from `CC(C)CNC(=O)C(=O)Nc1ccc(N(C)C)cc1` to `CC(=O)N(C)c1ccc(NC(=O)C(F)(F)F)cc1`, the inhibition falls from -3.03% to -11.5%.

Going from `CCCn1nnnc1NCc1ccc(CC)cc1` to `CCN(CC)Cc1csc2ccc(Br)cc12`, the inhibition falls from 10.3% to 5.3%.

Compared with `CC(C)c1ccc(NC(=S)NC2CC3C=CC2C3)cc1` (centres undefined), `O=C(Nc1ccc(C2CC2(Cl)Cl)cc1)c1cccc([N+](=O)[O-])c1` (centres undefined) is lower in inhibition: -1.5% for the first, -4.52% for the second.

Going from `COc1ccc2nc(SCc3ccccc3)nc(C)c2c1` to `Cc1cc(Nc2ccc(Br)cc2)nc2ccccc12`, the inhibition falls from 11.4% to -8.6%.

First: COc1ccc2[nH]c3nc(SCC(=O)NC4CC4)nnc3c2c1
Second: Cc1cc(=O)oc2cc(OCC(=O)Nc3nnc(C4CC4)s3)ccc12
The inhibition of the first is lower: -0.29% for the first, 7.9% for the second.

Going from `O=C(C1CCC1)N1CCc2cc(S(=O)(=O)NCc3cccnc3)ccc21` to `COc1ccc(S(=O)(=O)NC(C)C(=O)N2CCCCCC2)cc1` (centres undefined), the inhibition falls from 8.39% to 2.58%.

Going from `COc1cc(Nc2nc3ccc(Cl)cc3n3cnnc23)cc(OC)c1OC` to `COc1cc(OC)c(C(=O)NCc2ccc3c(c2)OCO3)cc1OC`, the inhibition falls from 2.08% to -7.83%.

First: Cc1ccc(-n2c(C)cc(/C=C(\C#N)C(=O)NCC3CCCO3)c2C)cc1 (centres undefined)
Second: Cc1sc2c(c1C)c(=O)n(-c1ccccc1)c(=O)n2CC(=O)NCC1CCCO1 (centres undefined)
The inhibition of the first is higher: 7.66% for the first, 1.39% for the second.

First: O=C(Cn1c(NCCO)nc2ccccc21)c1ccc(Cl)cc1Cl
Second: C=CCN(C(=O)Nc1ccc2oc(C)nc2c1)c1ccccc1
The inhibition of the first is lower: -13.3% for the first, 14.4% for the second.

First: Cc1ccc2c(C)c(C(=O)N(C)Cc3ccncn3)oc2c1C
Second: CCOC(=O)Cc1csc(NC(=O)COc2ccc3c(C)cc(=O)oc3c2)n1
The inhibition of the first is higher: 3.76% for the first, -2.07% for the second.

Compared with `COc1ccc2c(c1)C(C)=CC(C)(C)N2C(=O)CNCc1ccc2c(c1)OCO2`, `Cc1ccc(OCCC(=O)OCC(=O)N2c3ccccc3NC(=O)C2(C)C)cc1` is lower in inhibition: 3.99% for the first, -1.98% for the second.

Compared with `O=C(NCc1ccccc1)[C@@H]1CSC2c3ccccc3C(=O)N21` (some centres undefined), `O=C(CCCn1c(SCC(=O)c2ccccc2)nc2ccccc2c1=O)NCC1CCCO1` (centres undefined) is higher in inhibition: -9.14% for the first, 1.63% for the second.

First: CCN(CC(=O)Nc1c(F)cccc1F)C(=O)CN1c2cccc3cccc(c23)S1(=O)=O
Second: CCOCCCN(C)C1CCN(C(=O)c2oc3ccccc3c2NC(=O)Cc2cccc([N+](=O)[O-])c2)CC1
The inhibition of the first is higher: -4.49% for the first, -6.1% for the second.

Compared with `Nc1cc(N)nc(SCc2cccc(F)c2)n1`, `Cn1c(-c2ccc(F)cc2)cnc1SCC(=O)NCc1ccco1` is higher in inhibition: -19.7% for the first, 3.48% for the second.

Going from `COC(=O)c1ccccc1NC(=O)CSc1nc2c(c(=O)[nH]1)CCC2` to `COc1ccccc1NC(=O)CSc1nc2sc3c(c2c(=O)n1-c1ccccc1)CCN(C)C3`, the inhibition falls from -3.59% to -6.51%.

Going from `Cc1cccc(-n2c(=O)c3c(C)c(C)sc3n(CC(N)=O)c2=O)c1` to `Cc1cccc(C(=O)OCC(=O)Nc2sc3c(c2C#N)CCC3)c1`, the inhibition rises from -0.9% to 3.25%.

Going from `CCOc1ccc(-c2cn(S(=O)(=O)c3cccc4nsnc34)nc2N)cc1` to `CCOc1ccc(S(=O)(=O)N2CCN=C2Cc2ccccc2)cc1C`, the inhibition rises from 3.63% to 4.47%.

Compared with `CCN(CC)c1ccc2cc(C(N)=O)/c(=N\NC(=O)c3ccncc3)oc2c1`, `COc1ccc(NC2CCCN(C(=O)c3ccncc3)C2)cc1` (centres undefined) is lower in inhibition: 9.01% for the first, 5.52% for the second.

Going from `C=CCOC(=O)C1=C[C@H](c2ccc(Br)cc2)C[C@H](OCCCCO)O1` to `C=CCN(c1ccc(Cl)cc1)S(=O)(=O)c1cccc(C(=O)OCC(=O)N(C)C)c1`, the inhibition rises from 8.07% to 11.1%.

Going from `CCc1ccc(C(=O)NN=C2CCCCCC2)s1` to `N#Cc1c(NC(=O)CCCl)sc2c1CCCCC2`, the inhibition falls from 4.85% to -14.9%.

Compared with `CC(=O)c1cc(-c2ccccc2)[nH]c1N1CCCC1`, `CC(C)C[C@H]1CN=C(Nc2ccccc2)N1CC1CCCCC1` is higher in inhibition: -8.66% for the first, 0.22% for the second.

Compared with `Cc1ccc2c(c1)C(O)(CC(=O)c1cccc(-n3cccc3)c1)C(=O)N2` (centres undefined), `Cc1cccc(N2Cc3ccccc3C2=NC(=O)c2ccc(Cl)nc2)c1` is higher in inhibition: 2.62% for the first, 17.6% for the second.

First: O=[N+]([O-])c1cccc(S(=O)(=O)N2CCCCCC2)c1
Second: CC1=NCCN1S(=O)(=O)c1cccc([N+](=O)[O-])c1
The inhibition of the first is higher: 1.71% for the first, -6.19% for the second.

Compared with `CC(=O)CC[C@@H](C)O[C@@H]1OC(C)[C@H](O)CC1O` (some centres undefined), `COc1ccc(NC(=O)C2C3CCC(O3)C2C(=O)O)cc1OC` (centres undefined) is higher in inhibition: 4.39% for the first, 5.36% for the second.

First: Cc1cc(C)cc(NC(=O)NCc2ccccn2)c1
Second: COc1ccc([N+](=O)[O-])cc1NCC(=O)c1ccc(C)cc1
The inhibition of the first is lower: -7.86% for the first, 5.63% for the second.

Compared with `CC1CCCN(S(=O)(=O)c2ccc(-c3ccc(=O)[nH]n3)o2)C1` (centres undefined), `Cc1ccc(S(=O)(=O)N(CC(O)CN2C(=O)NC(C)(C)C2=O)c2cccc([N+](=O)[O-])c2)cc1` (centres undefined) is higher in inhibition: -20.5% for the first, -8.62% for the second.

Going from `CCOc1cc(C2C(C(=O)OC)=CN(C3CCCC3)C=C2C(=O)OC)cc(Br)c1O` to `COc1ccc(C(=O)Nc2ccccc2C(=O)N/N=C/c2ccc(O)c(OC)c2)cc1`, the inhibition falls from 11.7% to 6.06%.

First: Cc1ccccc1NC(=O)C(C)OC(=O)CCC(=O)N(CC(C)C)c1c(N)n(CC(C)C)c(=O)[nH]c1=O (centres undefined)
Second: CCOC(=O)c1ccc[n+](CC(=O)Nc2ccccc2OC(F)F)c1
The inhibition of the first is lower: -7.69% for the first, -2.1% for the second.

First: CSc1nnc(SCc2nc3sc(C(=O)O)c(C)c3c(=O)[nH]2)s1
Second: CN1CCN(CC(=O)C23CC4CC(CC(C4)C2)C3)CC1
The inhibition of the first is higher: 4.86% for the first, -0.65% for the second.

For `COc1ccc(-c2nonc2NC(=O)c2oc3ccc(F)cc3c2C)cc1OC`, the inhibition was 34.8% (active).
For `Cc1cccc(N(CC(=O)Nc2ccc(-c3nc4ccc(C)cc4s3)cc2)S(C)(=O)=O)c1`, the inhibition was 46.6% (active).
For `Cc1ccc2nc(-c3ccc(NC(=O)CN(C)S(=O)(=O)c4ccccc4)cc3)sc2c1`, the inhibition was 72.6% (active).
`CN(C)c1ccc(N/C=C/C(=O)C(F)(F)F)cc1` was tested, and the inhibition was 173% (active).
`COC(=O)CSc1nc(C)c2ccc(OC)cc2n1` was tested, and the inhibition was 78.5% (active).
With `COc1ccc(NC(=O)NCc2ccc3c(c2)OCO3)c(OC)c1` the inhibition was 71.6% (active).
For `Cc1cccc(NC(=O)Cn2c(=O)n(Cc3ccccc3)c(=O)c3c(C)c(C)sc32)c1`, the inhibition was 79.6% (active).
In the case of `CCN(CC)c1ccc2oc(=O)c(C)nc2c1`, the inhibition is reported as 110% (active).
For `CC(=O)c1c(C)[nH]c(C(=O)OCC(=O)Nc2sc3c(c2C#N)CCCC3)c1C`, the inhibition was 42.2% (active).
In the case of `CCc1nccn1S(=O)(=O)c1cccc([N+](=O)[O-])c1`, the inhibition is reported as 31.4% (active).
In the case of `COc1ccc(C)cc1NC(=O)NCc1ccccn1`, the inhibition is reported as 110% (active).
`N#Cc1ccc(N2Cc3ccccc3/C2=N/C(=O)Nc2ccc(Cl)cc2)cc1` was tested, and the inhibition was 73.5% (active).
For `O=C(CCCn1c(SCC(=O)c2ccc(F)cc2)nc2ccccc2c1=O)NCc1ccco1`, the inhibition was 37.8% (active).
`COC(=O)C1=CN(Cc2ccc(OC)cc2)C=C(C(=O)OC)C1c1ccc(O)c(OC)c1` was tested, and the inhibition was 28.7% (active).
With `Cc1ccc(-c2nc(SCC(=O)Nc3ccccc3OC(F)F)c3c(C)c(C(=O)O)sc3n2)cc1` the inhibition was 29.7% (active).
For `Cc1ccc(O)c(/C=N/NC(=O)COc2ccc3c(C)cc(=O)oc3c2)c1`, the inhibition was 27.9% (active).
